Among the test systems are NCI-H23 lung; NCI-H226 lung; NCI-H322M lung; HOP-62 NSCLC; NCI-H460 lung; HOP-92 NSCLC; NCI-H522 lung; A549/ATCC NSCLC; 786-0 renal; COLO 205 colon; DU-145 prostate; K-562 leukemia; MALME-3M melanoma; MDA-MB-231 breast; RXF 393 renal; SF-268 CNS; SF-295 CNS; SF-539 CNS; UACC-257 melanoma; M14 melanoma.
What all share (experiment): NCI-60 one-dose screen, 48 h (100 = growth as untreated, 0 = no growth, -100 = all killed)
Common to all, as to conditions: 10 µM

The text below walks through data of PubChem BioAssay (NCI).

Where “and” joins values, the source holds several entries; their conditions need not be identical. Equal values may be shown once. Compounds without any hit were thinned out: in the full panel of roughly 83,000, 20% have a hit.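 Note: values are percent growth. 100 is the growth of untreated cells, values between 100 and 0 indicate rising inhibition; between -100 and 0 indicates cell death.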 Calls of active or inactive are those of the source. Rule for the calls: active = growth percent below 10; inactive = the rest.

In the case of `O=[N+]([O-])/C=C/c1ccc([N+](=O)[O-])cc1`, the growth in the test with NCI-H23 lung is 56.7% (inactive) and 68.7% (inactive); in the test with NCI-H226 lung, 114% (inactive); with NCI-H322M lung, 90.4% (inactive) and 92.5% (inactive); in the test on HOP-62 NSCLC it was 69.5% (inactive) and 107% (inactive); with NCI-H460 lung it was 19.9% (inactive) and 102% (inactive); with HOP-92 NSCLC, 67.6% (inactive) and 97.8% (inactive). In addition, the growth in the test on NCI-H522 lung was 81.6% (inactive) and 47.3% (inactive); in the test with A549/ATCC NSCLC, 44.2% (inactive) and 101% (inactive); with 786-0 renal, 55.2% (inactive) and 98.1% (inactive); in the test with COLO 205 colon, -8.72% (active) and 50.6% (inactive); in the test on DU-145 prostate, -47.5% (active) and 72.1% (inactive); in the test on K-562 leukemia, 5.65% (active) and 18.5% (inactive). Moreover, the growth is 66.7% (inactive) and 54.6% (inactive) in the test with MALME-3M melanoma; 66.5% (inactive) and 84.5% (inactive) with MDA-MB-231 breast; 101% (inactive) in the test on RXF 393 renal; 25.4% (inactive) and 103% (inactive) with SF-268 CNS; 76.2% (inactive) and 104% (inactive) with SF-295 CNS; -27.5% (active) and 75.7% (inactive) with SF-539 CNS. The growth in the test on UACC-257 melanoma was -4.16% (active) and 96.5% (inactive); in the test on M14 melanoma it was -29.1% (active) and 66.1% (inactive).
As to `COS(=O)(=O)c1ccccc1`, the growth in the test on NCI-H23 lung was 98.5% (inactive); in the test on NCI-H226 lung it was 107% (inactive); with NCI-H322M lung, 106% (inactive); with HOP-62 NSCLC, 102% (inactive); in the test on NCI-H460 lung, 112% (inactive); in the test with HOP-92 NSCLC, 105% (inactive). Also, the growth in the test on NCI-H522 lung was 111% (inactive); with A549/ATCC NSCLC, 105% (inactive); in the test with 786-0 renal, 115% (inactive); with COLO 205 colon, 113% (inactive); in the test on DU-145 prostate, 114% (inactive); in the test with K-562 leukemia it was 103% (inactive). For the same compound, the growth is 111% (inactive) in the test on MALME-3M melanoma; 123% (inactive) in the test with MDA-MB-231 breast; 109% (inactive) with RXF 393 renal; 95.9% (inactive) in the test with SF-268 CNS; 109% (inactive) in the test with SF-295 CNS; 101% (inactive) in the test on SF-539 CNS. For the same compound, in the test with UACC-257 melanoma, the growth was 101% (inactive).
For `Cc1cc(C(C)(C)c2ccc(O)c(C)c2)ccc1O`, the growth is 97.4% (inactive) in the test on NCI-H23 lung; 107% (inactive) with NCI-H226 lung; 93.4% (inactive) in the test on NCI-H322M lung; 97.4% (inactive) with HOP-62 NSCLC; 110% (inactive) with NCI-H460 lung; 110% (inactive) in the test with HOP-92 NSCLC. The growth with NCI-H522 lung was 83.8% (inactive); in the test with A549/ATCC NSCLC it was 75.7% (inactive); in the test with 786-0 renal, 102% (inactive); in the test with COLO 205 colon, 100% (inactive); in the test on DU-145 prostate it was 107% (inactive); with K-562 leukemia, 80.8% (inactive). Further, the growth in the test on MALME-3M melanoma was 88.4% (inactive); with MDA-MB-231 breast, 80.5% (inactive); in the test with RXF 393 renal, 93.5% (inactive); in the test on SF-268 CNS, 90.3% (inactive); in the test on SF-295 CNS, 104% (inactive); in the test with SF-539 CNS, 92.2% (inactive). In addition, the results for the growth in the test with UACC-257 melanoma and in the test with M14 melanoma were 81.7% (inactive) and 106% (inactive), respectively.
As for `CC[C@@]1(O)C[C@H](OC2CC(N(C)C)C(O)C(C)O2)c2c(cc3c(c2O)C(=O)c2c(O)ccc(O)c2C3=O)[C@H]1C(=O)OC` (some centres undefined), the growth in the test on NCI-H23 lung was -79.6% (active); with NCI-H226 lung, -62.3% (active); in the test with NCI-H322M lung, -78.6% (active); in the test with HOP-62 NSCLC, -69.6% (active); with NCI-H460 lung it was -64% (active); in the test with HOP-92 NSCLC, -68.9% (active). The growth in the test with NCI-H522 lung was -70.1% (active); in the test with A549/ATCC NSCLC, -84.8% (active); with 786-0 renal it was -97.5% (active); in the test on COLO 205 colon, -80.1% (active); with DU-145 prostate it was -77.8% (active); with K-562 leukemia, -73.7% (active). Besides, the growth in the test with MALME-3M melanoma is -87.4% (active); with MDA-MB-231 breast, -70.9% (active); with RXF 393 renal, -66.3% (active); in the test with SF-268 CNS it was -61% (active); in the test with SF-295 CNS, -81.5% (active); in the test with SF-539 CNS, -88.5% (active). In addition, the growth in the test with UACC-257 melanoma is -67.7% (active); in the test with M14 melanoma it was -93.1% (active).
With `COc1cc(/C=C(/C)[N+](=O)[O-])ccc1O`, the growth in the test with NCI-H23 lung is 61.1% (inactive) and 81.4% (inactive); in the test with NCI-H226 lung, 86.7% (inactive) and 91% (inactive); with NCI-H322M lung it was 66.7% (inactive) and 91.5% (inactive); with HOP-62 NSCLC it was 55.6% (inactive) and 47.6% (inactive); in the test on NCI-H460 lung, 43% (inactive) and 21.5% (inactive); with HOP-92 NSCLC, 41.3% (inactive). The growth with NCI-H522 lung was -78.2% (active) and -84.9% (active); with A549/ATCC NSCLC, 57.4% (inactive) and 48.9% (inactive); in the test with 786-0 renal it was 50% (inactive) and -13.4% (active); in the test on COLO 205 colon it was 60.8% (inactive) and 47.9% (inactive); with DU-145 prostate, 21.7% (inactive) and 17.1% (inactive); with K-562 leukemia, 2.31% (active) and 1.66% (active). Moreover, the growth was 40% (inactive) and 1.16% (active) with MALME-3M melanoma; 66.3% (inactive) and 50.5% (inactive) with MDA-MB-231 breast; -57.5% (active) and -94.8% (active) in the test on RXF 393 renal; 47.5% (inactive) and 87.3% (inactive) with SF-268 CNS; 99.2% (inactive) in the test with SF-295 CNS; 57.2% (inactive) and 20.3% (inactive) in the test with SF-539 CNS. Besides, the growth with UACC-257 melanoma is 18.2% (inactive) and -56% (active); in the test on M14 melanoma, 39.6% (inactive).
For the compound `C[C@]12CC[C@H]3[C@@H](CCC4=CC(=O)CC[C@@H]43)[C@@H]1CC[C@@H]2OC(=O)N(CCCl)N=O`, the growth in the test on NCI-H23 lung is 55.7% (inactive); in the test on NCI-H226 lung, 55.8% (inactive); in the test on NCI-H322M lung it was 45.6% (inactive); with HOP-62 NSCLC, 44.8% (inactive); in the test on NCI-H460 lung, -37.9% (active); in the test on HOP-92 NSCLC, -11% (active). Moreover, the growth was 39.7% (inactive) in the test with NCI-H522 lung; 40.7% (inactive) in the test with A549/ATCC NSCLC; 17.9% (inactive) in the test on 786-0 renal; 58.8% (inactive) in the test with COLO 205 colon; 1.81% (active) with DU-145 prostate; 29.5% (inactive) in the test on K-562 leukemia. Also, the growth was 91.7% (inactive) in the test with MALME-3M melanoma; 76.3% (inactive) with MDA-MB-231 breast; 69.9% (inactive) with RXF 393 renal; 23.7% (inactive) in the test with SF-268 CNS; 12.3% (inactive) in the test on SF-295 CNS; -0.439% (active) with SF-539 CNS. Besides, the growth in the test on UACC-257 melanoma is 84.4% (inactive); in the test on M14 melanoma, 49% (inactive).
